Screening data deposited in PubChem by several laboratories.
Bfl-1 A1 inh: inhibitors of the anti-apoptotic protein A1, read as caspase activation; 330,000 tested, 0.066% active; MEF A1-2A-BIM cells, Caspase-Glo 3/7 luminescence, 3 h; percent of clofoctol response, vehicle zero; caspase activation, % (concentration not given with the values); AID 2462;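 active = over half of replicate activation scores above 10%, or exactly half above 10 with the replicate mean above 10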
dFosB act-1: enhances mouse delta FosB homodimer DNA binding; purified delta FosB, TAMRA-CDK5 oligo fluorescence polarization; percent of positive-control signal above neutral wells; AID 493131; 340,000 tested, 0.99% active; activation, % at 25 µM;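 active = mean activation above about 17%, with every replicate also reaching it, limit read from the data, passing the limit was not always enough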
Vif inh: blocks HIV Vif function. 340,000 tested, 0.35% active. HEK293T cells, Vif self-association by quenched fluorescence, imaging, 24 h. inhibition, % at 7.49 µM; in the data active = inhibition above about 50%, passing the limit was not always enough
Neddyl block: inhibitors of human cullin neddylation. TR-FRET cullin neddylation, biochemical. inhibition, % at 25 µM. AID 651699. 360,000 tested, 0.58% active; in the data active = inhibition above about 36%
INS-1E GSIS act: GLuc luminescence reporter in INS-1E cells, primary screen for activators of glucose-dependent secretion of insulin; INS-1E GLuc reporter insulin secretion, 2-3 h; activation, % at 16.6 µM; 370,000 tested, 0.61% active; AID 743287;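 active = lowest replicate activation of at least 40%, so every replicate reaches that level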
dFosB act-2: delta FosB (mouse) homodimer activation; 2,400 tested, under 10 active; AID 588690; purified delta FosB, TAMRA-CDK5 oligo fluorescence polarization; normalised: neutral wells 0, positive control 100; shares compounds with dFosB act-1; activation, % at 24.9 µM;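 active = highest replicate activation at or above 34% and every replicate reaching that threshold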;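 note: higher polarization means more probe DNA bound by delta FosB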
Hits are given with their value; n = inactive; u = inconclusive; x = not tested or not shown. Compounds with a hit are over-represented: about 1.9% of the library has one in this group of screens.

SMILES	Bfl-1 A1 inh	dFosB act-1	Vif inh	Neddyl block	INS-1E GSIS act	dFosB act-2
O=C(NC1CCCC1)c1cc2c(=O)n3ccccc3nc2s1	n	n	n	x	n	x
O=C(C[C@@H]1CC[C@@H]2[C@H](COC[C@H](O)CN2S(=O)(=O)c2ccccc2Cl)O1)N1CCC(Cc2ccccc2)CC1	x	x	x	x	n	x
CC(C)NC(=O)Nc1ccc2c(c1)CC(=O)N([C@H](C)CO)C[C@@H](C)[C@@H](CN(C)C(=O)Nc1ccc(F)cc1)O2	x	x	x	x	n	x
CC(=O)Nc1ccc(NC(=O)Cc2sc(-c3cccnc3)nc2-c2ccc(C)cc2)cc1	n	30	n	n	n	n
COc1ccc2sc(/C=C/c3ccccc3O)[n+](C)c2c1	x	65	n	n	n	n
COc1ccc2c3c([nH]c2c1)[C@@H](CO)N(C(=O)CN(C)C)CC31CCN(CC2CC2)CC1	x	x	x	x	n	x
Cc1ccc(-n2nc3c(N4CCC(C(=O)NCc5ccc(C)o5)CC4)nnc(C)c3c2C)cc1	n	n	n	n	n	x
C[C@@H]1CN([C@H](C)CO)C(=O)c2cc(-c3ccc(F)cc3)cnc2O[C@H]1CN(C)CC1CCCCC1	x	x	x	x	n	x
CCOC(=O)c1c(CN(C)C)n(-c2ccccc2)c2cc(Br)c(OC)cc12	n	n	n	n	n	x
Cn1c2ccccc2c2cnn(CC(=O)Nc3ccc(Cl)cc3)c(=O)c21	n	25.9	n	n	n	n
O=C(c1cnccn1)N1CC(=O)N2[C@@H](CO)[C@@H](c3ccc(C#CCC4CCCC4)cc3)[C@@H]2C1	x	x	x	x	n	x
COc1ccc2c(Cl)c(C(=O)N/N=C/c3ccncc3)sc2c1	n	52	n	n	n	n
Nc1nonc1-n1nnc(C(=O)N/N=C/c2cccc(F)c2)c1-c1ccc2c(c1)OCO2	n	37.3	n	n	n	n
CCCC/C=C/C(NC(=O)CCc1ccccc1)c1ccccc1 (stereo not drawn)	n	n	n	n	n	x
CCC(=O)Nc1ccc(Cl)c(NC(=S)NC(=O)COc2ccccc2)c1	n	35	n	n	n	u
O=C(Nc1cccc(C(=O)NC2CC2)c1)c1ccccc1	x	n	n	n	n	x
COc1ccccc1C1CCN(Cc2ccc3ccccc3c2)CC1	n	21	n	n	n	n
O=C(C[C@@H]1C=C[C@H](NC(=O)c2cccc(F)c2)[C@@H](CO)O1)NCc1ccc(Oc2ccccc2)cc1	x	x	x	x	n	x
O=C(Nc1nc(-c2ccc(F)cc2)cs1)c1cccnc1	n	34	n	n	n	n
N=c1c(S(=O)(=O)c2ccc(Br)cc2)cc2c(=O)n3ccccc3nc2n1Cc1ccccc1	n	n	n	n	n	x
Cc1noc(C)c1NC(=O)Nc1ccc2c(c1)C(=O)N([C@@H](C)CO)C[C@@H](C)[C@H](CN(C)C(=O)Nc1ccc(F)cc1)OCCCC[C@@H](C)O2	x	x	x	x	n	x
COc1ccc(-c2cc3c(=O)n(CC(=O)Nc4ccc(Cl)cc4)ncn3n2)cc1	n	30.6	n	n	n	n
COc1cc2c(=O)n(Cc3ccccc3)c(=O)n(CC(=O)NCc3ccco3)c2cc1OC	x	31	n	n	n	n
COc1ccc(C2CCCN2C(=O)c2cccs2)cc1 (stereo not drawn)	n	n	n	n	x	x
COc1ccc(-n2nc3c(N4CCC(C(=O)NCCc5ccccc5C)CC4)nnc(C)c3c2C)cc1	n	n	n	n	x	x
SMILES	Bfl-1 A1 inh	dFosB act-1	Vif inh	Neddyl block	INS-1E GSIS act	dFosB act-2
O=C(Nc1ccc2nn(-c3ccc(F)cc3)nc2c1)c1cccnc1	n	30	n	n	n	n
COc1ccc2nc(NC(=O)Cn3cnc4ccccc4c3=O)sc2c1	n	31	n	n	n	n
Cc1ccccc1-c1ccc([C@H]2[C@H](CO)N3CCCCN(C(=O)CN4CCOCC4)C[C@@H]23)cc1	x	x	x	x	n	x
O=C(Cn1nnc(-c2ccccc2NC(=O)c2ccccc2)n1)Nc1ccc2c(c1)OCCO2	n	44.4	n	n	x	n
O=C(NC(C(=O)N/N=C/c1cccc2ccccc12)c1n[nH]c(=O)c2ccccc12)c1ccccc1 (stereo not drawn)	n	27.5	n	n	x	n
COc1ccc(NC(=O)Cn2nnc(-c3ccccc3NC(=O)c3cccs3)n2)cc1	n	n	n	n	x	x
CCOC(=O)c1c(C)n(CC(O)CN(C)C)c2cc(Br)c(OC)cc12 (stereo not drawn)	n	31	x	n	n	n
Cc1cccc(-n2c(Cc3cc(=O)[nH]c(=O)[nH]3)nnc2SCC(=O)N2CCc3ccccc32)c1	n	38	n	n	n	n
Cc1noc(C)c1NC(=O)N(C)C[C@@H]1Oc2ccc(NC(=O)NC(C)C)cc2C(=O)N([C@H](C)CO)C[C@@H]1C	x	x	x	x	n	x
COc1cc(C2Nc3cccc4cccc(c34)N2)cc(OC)c1OC(C)=O	n	n	n	n	x	x
COc1ccc(CC(=O)Nc2ccc(NC(=O)c3ccccc3F)cc2)cc1	n	20	n	n	n	n
COc1ccc(NC(=O)C2CCN(c3nc(-c4ccc(OC)cc4)no3)CC2)cc1	n	29	n	n	n	n
O=C(c1ccc(F)cc1)N1CC(=O)N2[C@H](CO)[C@H](c3ccc(C#Cc4ccc(F)cc4)cc3)[C@H]2C1	x	x	x	x	n	x
Cc1ccc(Cn2c(=O)n(-c3ccccc3)c(=O)c3ccc(C(=O)NCc4ccco4)cc32)cc1	n	26	n	n	n	n
O=C(O)C[C@@H]1C[C@@H]2c3cc(NC(=O)Cc4ccncc4)ccc3O[C@@H]2[C@H](CO)O1	x	x	x	x	n	x
CCC(=O)N(C)C[C@@H]1Oc2cc(C#CC3CCCC3)ccc2S(=O)(=O)N([C@@H](C)CO)C[C@@H]1C	x	x	x	x	n	x
O=C(NC(NC(=S)Nc1c(Cl)cccc1Cl)C(Cl)(Cl)Cl)OCc1ccccc1 (stereo not drawn)	n	16	n	n	n	n
C[C@@H]1CN([C@@H](C)CO)C(=O)c2c(c3ccccc3n2C)-c2ccccc2CO[C@@H]1CN(C)S(=O)(=O)c1ccc(Cl)cc1	x	x	x	x	n	x
OCCNc1nc(Nc2ccc(O)cc2)nc2ccccc12	n	19	n	n	x	n
Cc1ccc(-c2nc(-c3cccnc3)sc2CC(=O)O)cc1	n	n	n	n	n	x
CCNC(=O)Nc1ccc2c(c1)C(=O)N(C)[C@@H]1CC[C@@H](CC(=O)NCCN3CCCC3)O[C@H]1CO2	x	x	x	x	n	x
O=C(CSc1n[nH]c(-c2ccco2)n1)Nc1sc2c(c1C(=O)Nc1ccccc1)CCCC2	n	25.2	n	n	n	n
CCCSc1nc2cc(C)c(C)cc2n1CC(O)CO (stereo not drawn)	n	n	n	n	n	x
N#CCCn1cc(/C=N/NC(N)=S)c(-c2ccc(-c3ccccc3)cc2)n1	n	27	n	n	n	n
C/C(=N\NC(=S)NC1CCCCC1)c1ccc(C#N)cc1	n	36	n	n	x	n
Cc1ccc(S(=O)(=O)Nc2ccc3c(c2)C(=O)N([C@H](C)CO)C[C@H](C)[C@H](CN(C)C(=O)Nc2ccc(C(F)(F)F)cc2)OCCCC[C@@H](C)O3)cc1	x	x	x	x	n	x
